About 83,000 compounds went through this panel and 20% of them were active in at least one assay; those are over-represented in the sample as a whole.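 Percent growth is the endpoint: 0 to 100 indicates growth inhibition (40 means 60% inhibition), 0 means no net growth, and negative values indicate cell death.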 Active and inactive are the calls of the source. How the source made its calls: active means growth percent below 10; inactive means the rest.
What was measured:
Experiment in all cases: NCI-60 one-dose screen, 48 h (100 = growth as untreated, 0 = no growth, -100 = all killed)
Settings in all cases: 10 µM
[1] = test system: SR leukemia
[2] = test system: RPMI-8226 leukemia
[3] = test system: OVCAR-8 ovarian
[4] = test system: OVCAR-5 ovarian
[5] = test system: OVCAR-4 ovarian
[6] = test system: SK-OV-3 ovarian
[7] = test system: IGROV1 ovarian
[8] = test system: OVCAR-3 ovarian
[9] = test system: HS 578T breast
[10] = test system: NCI/ADR-RES ovarian
[11] = test system: T-47D breast
[12] = test system: BT-549 breast
[13] = test system: MDA-MB-435 melanoma
[14] = test system: SW-620 colon
[15] = test system: MCF7 breast
[16] = test system: HCT-116 colon
[17] = test system: HCC-2998 colon
[18] = test system: KM12 colon

Measured: growth

Oc1ccc(/C=N\Nc2ccccn2)c(O)c1
active: [8] -2.36% | [10] 0.0991% | [15] 0.224% | [16] 4.54%
inactive: [1] 11.7% | [2] 26.2% | [3] 26.6% | [4] 61.4% | [5] 32.7% | [6] 32.4% | [7] 22.7% | [9] 65.8% | [11] 33.7% | [12] 23.7% | [13] 34.2% | [14] 35.3% | [17] 23.9% | [18] 38.4%

COc1nc2c(c(=O)[nH]1)C(c1ccc(Oc3ccnc4cc(Cl)ccc34)c(OC)c1)C=C(c1cc(OC)c(OC)c(OC)c1)N2 (stereo unspecified)
inactive: [1] 74.1% | [2] 94.5% | [3] 97.4% | [4] 92.6% | [5] 106% | [6] 99.5% | [7] 107% | [8] 108% | [9] 98.3% | [10] 101% | [11] 89.8% | [12] 91.7% | [13] 111% | [14] 102% | [15] 102% | [16] 94% | [17] 97.6% | [18] 104%

COc1cc(C2C(C#N)=C(c3c[nH]c4ccccc34)Nc3nc(N)[nH]c(=O)c32)cc(OC)c1OC (stereo unspecified)
inactive: [1] 78.7% | [2] 98.2% | [3] 99.1% | [4] 96.8% | [5] 75.2% | [6] 80.6% | [7] 80.3% | [8] 21% | [9] 96% | [10] 100% | [11] 36.2% | [12] 51.6% | [13] 38.1% | [14] 86.9% | [15] 42.2% | [16] 74% | [17] 93.1% | [18] 94.1%

CC(=O)c1c(O)cc2c3c1OC(C)(C)C1CCC(C)(CC31)O2 (stereo unspecified)
inactive: [1] 86.7% | [2] 54.4% | [3] 86.3% | [4] 97.7% | [5] 89.6% | [6] 97.6% | [7] 96.2% | [8] 93.8% | [9] 115% | [10] 89.6% | [11] 66.4% | [12] 90.8% | [13] 104% | [14] 107% | [15] 119% | [16] 86.8% | [17] 115% | [18] 94.8%

Cc1ccc2nc3[nH]c(=O)[nH]c(=O)c3c(N)c2c1
inactive: [1] 95.6% | [2] 89.8% | [3] 88.5% | [4] 92.9% | [5] 81.7% | [6] 86% | [7] 75.1% | [8] 101% | [9] 79.2% | [10] 97.8% | [11] 85.1% | [12] 99.8% | [13] 91.5% | [14] 97.8% | [15] 89.3% | [16] 80.6% | [17] 95.9% | [18] 91%

CCCCCCCCCCCCCCCCn1cc[n+](C)c1
active: [3] -53.7% | [4] -67.5% | [5] -54.8% | [6] -33.8% | [7] -67.1% | [8] -24.8% | [9] -48.4% | [11] -0.127% | [12] -65.2% | [13] -55.8% | [14] -66.7% | [15] -79.9% | [16] -87.2% | [17] -94.4% | [18] -83.9%
inactive: [1] 15.2% | [2] 15.8% | [10] 37.1%

C#C[C@]1(O)CC[C@H]2[C@@H]3CC[C@H]4CC(F)(F)CC[C@]4(C)[C@H]3CC[C@@]21C
inactive: [2] 80.1% | [3] 84.6% | [4] 88.5% | [5] 94.2% | [6] 60.8% | [7] 94.2% | [8] 93.9% | [9] 77.6% | [10] 92.2% | [11] 64.7% | [12] 58.6% | [13] 84% | [14] 87.9% | [15] 88.9% | [16] 76.6% | [17] 112% | [18] 87.2%
active: [1] 8.15%

COc1ccc(CCc2nc3cc(-c4c(C)noc4C)ccc3n2CCN2CCOCC2)cc1
inactive: [1] 39% | [3] 34.6% | [4] 49.8% | [5] 30.8% | [6] 88.1% | [7] 48.3% | [9] 50.2% | [10] 57.1% | [11] 28.2% | [12] 81.4% | [13] 26.1% | [14] 26.6% | [15] 34.5% | [16] 31.1% | [17] 47.3% | [18] 33.6%
active: [2] -5.7% | [8] 3.29%

Cc1cc(OI)c(C(C)C)cc1-c1cc(C(C)C)c(OI)cc1C
inactive: [1] 84.8% | [2] 103% | [3] 104% | [4] 94.4% | [5] 109% | [6] 92.4% | [7] 98% | [8] 108% | [9] 109% | [10] 102% | [11] 81.6% | [12] 111% | [13] 112% | [14] 113% | [15] 92.6% | [16] 101% | [17] 105% | [18] 101%

Cc1ccc(-c2cc(-c3cccc(Nc4ccnc5cc(Cl)ccc45)c3)nc3nc(N)[nH]c(=O)c23)cc1
inactive: [1] 48.9% | [2] 92.8% | [3] 92.5% | [4] 108% | [5] 111% | [6] 111% | [7] 76.7% | [8] 92.7% | [9] 104% | [10] 100% | [11] 35% | [12] 86.4% | [13] 99.8% | [14] 95.8% | [15] 72.5% | [16] 91.3% | [17] 91.5% | [18] 70.5%

COc1ccc(/C(=C/c2cc(OC)c(OC)cc2[N+](=O)[O-])C(=O)O)cc1
inactive: [1] 99.6% | [2] 97.3% | [3] 109% | [4] 111% | [5] 113% | [6] 99.9% | [7] 107% | [8] 125% | [9] 114% | [10] 110% | [11] 94.8% | [12] 111% | [13] 116% | [14] 105% | [15] 105% | [16] 116% | [17] 107% | [18] 121%

CCOC(=O)c1cc(-c2ccccc2)nc(N)n1
inactive: [1] 106% | [2] 99.6% | [3] 103% | [4] 98.2% | [5] 107% | [6] 103% | [7] 103% | [8] 109% | [9] 92.5% | [10] 100% | [11] 114% | [12] 103% | [13] 102% | [14] 103% | [15] 87.6% | [16] 104% | [17] 109% | [18] 110%

COc1cccc2c1C(=O)c1c(O)c3c(c(O)c1C2=O)C[C@@](O)(C(=O)COC(=O)c1ccccc1)C[C@@H]3OC1CC(N)C(O)C(C)O1 (stereo partly specified)
active: [1] -43.7% | [2] -66.4% | [3] -77.3% | [4] -94.9% | [5] -87.9% | [6] -72.8% | [7] -75.2% | [8] -93.6% | [9] -41.6% | [11] -71.7% | [12] -76.9% | [13] -97.7% | [14] -81.9% | [15] -66.2% | [16] -75% | [17] -93% | [18] -95.6%
inactive: [10] 22.5%

Cc1nc(N)sc1Sc1nc2ccc(Cl)cc2c(=O)n1-c1ccc(Oc2ccccc2)cc1
inactive: [2] 68.1% | [3] 75.2% | [4] 87.9% | [5] 40.9% | [6] 104% | [7] 101% | [8] 91.3% | [9] 81.9% | [10] 69.9% | [11] 75.5% | [12] 63.2% | [13] 88.1% | [14] 66.1% | [15] 87.4% | [16] 33.3% | [17] 74.1% | [18] 79.8%
active: [1] -44.8%

O=c1ccc2nc(-c3ccccc3)nn(-c3ccccc3)c-2c1
inactive: [4] 102% | [6] 59.1% | [9] 75.9% | [10] 96.2% | [12] 90.2% | [13] 24.7% | [17] 100% | [18] 63.1%
active: [1] -20.2% | [2] -8.63% | [3] -2.36% | [5] -40.7% | [7] 2.66% | [8] -98.1% | [11] -36.5% | [14] -80.5% | [15] -66.7% | [16] -90.7%

CCOC(=O)Nc1ccc2c(c1)C(=O)N(CC)c1ccccc1O2
active: [1] 8.37% | [3] 7.22% | [8] -7.48% | [10] 8.14% | [13] -17.1% | [16] 9.54%
inactive: [2] 12.4% | [4] 74% | [5] 43.7% | [6] 23.2% | [7] 32.1% | [9] 46% | [11] 73.4% | [12] 26.2% | [14] 32.7% | [15] 14.2% | [17] 18.2% | [18] 14.7%

COc1cc(-c2nc3cc(Cl)c(Cl)cc3[nH]2)ccc1OCC(=O)NN
inactive: [1] 77.4% | [2] 107% | [3] 76.4% | [4] 98.1% | [5] 85.3% | [6] 93.3% | [7] 86.6% | [8] 93% | [9] 95.1% | [10] 87.8% | [11] 66.9% | [12] 95% | [13] 63.6% | [14] 80.9% | [15] 73.4% | [16] 96.1% | [17] 103% | [18] 64.6%

Reference: PubChem BioAssay (NCI)
